Test results as given in the supplement of paper PMC10338343.
± gives the standard deviation.

Each sequence was assayed on EfPiwi piRISC loaded with L1MC piRNA (26 nt) (assay: pre-steady-state target cleavage rate (min^-1); auxiliary factor: none (no Gtsf1); guide: L1MC piRNA 5'p-UAACUAAAUACUAUGCAAGCUGUAGG; MIWI and MILI are mouse PIWI proteins and EfPiwi is from a freshwater sponge; tags in brackets are library labels; higher = faster piRNA-guided slicing of the target).
Description: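 Cleave-'n-Seq: a library of target RNAs (target site in constant flanks) at […] was incubated with 1 nM active freshwater sponge Ephydatia fluviatilis Piwi piRISC (synthetic 5'-monophosphorylated piRNA guide) with or without 500 nM EmGtsf1 at 33 °C for 1 min to 16 h. Uncleaved targets were sequenced and the pooled three trials fitted to a burst-and-steady-state model to give the pre-steady-state cleavage rate (min^-1). Sequence is the target site only. Fits with R² ≤ 0 are excluded.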

pre-steady-state target cleavage rate, 0.0111 ± 0.0065:
UCCUGGAUCAGCUUGCAUAGUAUUUUAGUUA

pre-steady-state target cleavage rate, 0.00519 ± 0.0044:
UCCUGGAACAGCUUGUAUAGUAUUUAGUUA

pre-steady-state target cleavage rate, 0.0241 ± 0.0099:
UCCUGGAUCUGCUUGCAUAGUAAUUAGUUA

pre-steady-state target cleavage rate, 0.0107 ± 0.0064:
UCCUGGAUGUGCUUGCAUAGUAUCUUAGUUA

pre-steady-state target cleavage rate, 0.00517 ± 0.0042:
UCCUGGAUGAGCUUGCAUAGUAGUUAGUUA

pre-steady-state target cleavage rate, 0.0132 ± 0.0071:
UCCUGGAUCAGCUUGCAUAGUAUCUUAGUUA

pre-steady-state target cleavage rate, 0.00638 ± 0.0035:
UCCUCCUACAGCUUGCAUAGGAUUUAGUUA

pre-steady-state target cleavage rate, 0.0324 ± 0.012:
UCCUGGAUCAGCUUGCAUAGUAGUUAGUUA

pre-steady-state target cleavage rate, < 0.0001:
UCCUGGAUGUCGAACCCUAGUAUUUAGUUA
UCCUGGAUGAGCUUGCAUAGUUUUUAGAUA
UCCUGGAUGUCGAACGUUAGUAUUUAGAUUA
UCCUGCUACAGCUUGCAUAUGUAUUUAGUUA
UCCUGGAUGUCCUUGCAUAGUAUUUCAGUUA
UCCUGGAUGUCGAACGUUAGAAUUUUGUUA
UCCUGGAUGUCGAACCAUACGUAUUUAGUUA
UCCUGGAUGUCGAAGCAUAGUUAAAUCAAA [g10:g16:cont:t1A]
UCCUGGAUGUCGAAGCAUAGAUAUUUAGUUA
UCCUGGAUGUCCAUGCAUAGUAUUUAGAUA
UCCUGGAUGUCGUUGCAUAGUAUAAUGUUA
UCCUGGAUGUCGUUGCAUGUAUUUAGUUA
UCCUGGUACAGCUUGCAUAGUAUAUACUUA
UCCUGGAUGUCGAAGCAUAGGAUUUAGUUA
UCCUGGAUGUCGAACGUAUCUAUUCAGUUA
UCCUGGAACAGCUUGCAUAGUAUUAUGAAA
UCCUCCUACACGAUGCAUAGUAUUUACAAA
UCCUGGAUCAGGAAGCAUAGUAUUUAGAAA
UCCUGCUACAGCUUGCAUAGUAUUUAGCUA
UCCUGGAUCAGGAAGCAUAGUAUUUUCAAA
UCCUGGAUGUCGAAGCAUAGUAUAAUCAAA [g8:g16:cont:t1A]
UCCUGGAUGUCGAACGUAAGUAUUUAGUCA
UCCUGGAUGUCGAAGCAUAGUUUUUACUUA
UCCUGGAUGUCGUUCCAUAGUAUAUAGUUA
UCCUGGAUGUCGAACGAAAGUUUUUAGUUA
UCCUGGAUGUCCAUGCAUAGUAUAUAGUUA
UCCUGGAUGUCGAUGCAGUAGUAUUUAGUUA
UCCUGGAUGUCGAAGCAUAGUAUAUUAGUUA
UCCUGGAUGAGCUUGCAUCAGUAUUUAGUUA
UCCUGGAACAGCUUGCAUAGUAUUAACAAA
UCCUCCUACAGCUUGCAUAGAAUUUUCAAA
UCCUGGAUGUCGAACGUUAGUAAAUAGUUA
